Measured values taken from PubChem BioAssay (NCATS).
Records with an inconclusive call do not appear. Activity calls are given as the source filed them. Calls follow the shape of the dose curve; as a rule, active = well fitted cell-killing curve with a large enough effect; inconclusive = small, poorly fitted or top-dose-only effect, or effect the other way; inactive = flat fitted curve, though single readings scatter.

Legend:
Assay in all cases: Primary qHTS to identify gynecologic anti-cancer compounds using libraries of approved drugs and bioactive compounds (AID 1345084); also: nearly all actives have a fitted effect of over 55% in size
C33A = conditions: Gynecologic cancer cell panel viability, ATPlite luminescence, 48 h; series mostly up to 57.5 µM
Outline: (§1)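 Five-point cytotoxicity, 48 h drug exposure at 37 C, 5% CO2, on cells seeded 16 h beforehand. ATP content read by ATPlite luminescence.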

CAOV3 = conditions: Gynecologic cancer cell panel viability, ATPlite luminescence, 48 h; series mostly up to 57.5 µM
Outline: as §1

CASKI = conditions: Gynecologic cancer cell panel viability, ATPlite luminescence, 48 h; series mostly up to 57.5 µM
Outline: as §1

Es-2 = conditions: Gynecologic cancer cell panel viability, ATPlite luminescence, 48 h; series mostly up to 57.5 µM
Outline: as §1

HeLa = conditions: Gynecologic cancer cell panel viability, ATPlite luminescence, 48 h; series mostly up to 57.5 µM
Outline: as §1

Hek293T = conditions: Gynecologic cancer cell panel viability, ATPlite luminescence, 48 h, control line for the selectivity index; series mostly up to 57.5 µM
Outline: as §1

JEG-3 = conditions: Gynecologic cancer cell panel viability, ATPlite luminescence, 48 h; series mostly up to 57.5 µM
Outline: as §1

OV90 = conditions: Gynecologic cancer cell panel viability, ATPlite luminescence, 48 h; series mostly up to 57.5 µM
Outline: as §1

PA-1 = conditions: Gynecologic cancer cell panel viability, ATPlite luminescence, 48 h; series mostly up to 57.5 µM
Outline: as §1

SKOV3 = conditions: Gynecologic cancer cell panel viability, ATPlite luminescence, 48 h; series mostly up to 57.5 µM
Outline: as §1

Tov-21-G = conditions: Gynecologic cancer cell panel viability, ATPlite luminescence, 48 h; series mostly up to 57.5 µM
Outline: as §1

Tov112D = conditions: Gynecologic cancer cell panel viability, ATPlite luminescence, 48 h; series mostly up to 57.5 µM
Outline: as §1
% is scaled to controls: 0 for no effect and ±100 for the full control effect.

CC1=C(C)C(=O)OC(C(C)C2CCC3C4CC=C5CC(OC6OC(COC7OC(CO)C(O)C(O)C7O)C(O)C(O)C6O)CC(O)C5(C)C4CCC23C)C1 (stereo unspecified)
inactive: Potency (C33A) | Potency (CAOV3) | Potency (CASKI) | Potency (Es-2) | Potency (HeLa) | Potency (Hek293T) | Potency (JEG-3) | Potency (OV90) | Potency (PA-1) | Potency (SKOV3) | Potency (Tov-21-G) | Potency (Tov112D)

C=C(C)[C@@H]1CC[C@]2(C)CC[C@]3(C)[C@H](CC[C@@H]4[C@@]5(C)CC[C@@H](O)C(C)(C)[C@@H]5CC[C@]43C)[C@@H]12
inactive: Potency (C33A) | Potency (CAOV3) | Potency (CASKI) | Potency (Es-2) | Potency (HeLa) | Potency (Hek293T) | Potency (JEG-3) | Potency (OV90) | Potency (PA-1) | Potency (SKOV3) | Potency (Tov-21-G) | Potency (Tov112D)

CC1(C)CC[C@]2(C(=O)O[C@@H]3O[C@H](CO[C@@H]4O[C@H](CO)[C@@H](O)[C@H](O)[C@H]4O[C@@H]4O[C@H](CO)[C@@H](O)[C@H](O)[C@H]4O)[C@@H](O)[C@H](O[C@@H]4O[C@H](CO)[C@@H](O)[C@H](O)[C@H]4O)[C@H]3O)CC[C@]3(C)C(=CCC4[C@@]5(C)CC[C@@H](O)[C@@](C)(C(=O)O[C@@H]6O[C@H](CO)[C@@H](O)[C@H](O)[C@H]6O)C5CC[C@]43C)[C@@H]2C1 (stereo partly specified)
inactive: activity change, negative = cytotoxicity (C33A) -23% [at 6.55 µM] | activity change, negative = cytotoxicity (CAOV3) 2.18% [at 6.55 µM] | activity change, negative = cytotoxicity (CASKI) -2.18% [at 6.55 µM] | activity change, negative = cytotoxicity (Es-2) 0.72% [at 6.55 µM] | activity change, negative = cytotoxicity (HeLa) 5.19% [at 6.55 µM] | activity change, negative = cytotoxicity (Hek293T) 16.4% [at 6.55 µM] | activity change, negative = cytotoxicity (JEG-3) -0.894% [at 6.55 µM] | activity change, negative = cytotoxicity (OV90) -0.699% [at 6.55 µM] | activity change, negative = cytotoxicity (PA-1) 5.56% [at 6.55 µM] | activity change, negative = cytotoxicity (SKOV3) -6.61% [at 6.55 µM] | activity change, negative = cytotoxicity (Tov-21-G) -1.95% [at 6.55 µM] | activity change, negative = cytotoxicity (Tov112D) -1.22% [at 6.55 µM]

CC1(C)CC[C@]2(CO[C@@H]3O[C@H](CO)[C@@H](O)[C@H](O)[C@H]3O)[C@@H](O)C[C@]3(C)C(=CCC4[C@@]5(C)CC[C@H](O[C@@H]6O[C@H](CO[C@@H]7O[C@H](CO[C@@H]8OC[C@@H](O)[C@H](O)[C@H]8O)[C@@H](O)[C@H](O)[C@H]7O)[C@@H](O)[C@H](O)[C@H]6O)C(C)(C)C5CC[C@]43C)[C@@H]2C1 (stereo partly specified)
inactive: activity change, negative = cytotoxicity (C33A) 4.63% [at 11.6 µM] | activity change, negative = cytotoxicity (CAOV3) 5.01% [at 11.6 µM] | activity change, negative = cytotoxicity (CASKI) -3.94% [at 11.6 µM] | activity change, negative = cytotoxicity (Es-2) 4.96% [at 11.6 µM] | activity change, negative = cytotoxicity (HeLa) -7.27% [at 11.6 µM] | activity change, negative = cytotoxicity (Hek293T) 1.89% [at 11.6 µM] | activity change, negative = cytotoxicity (JEG-3) 1.67% [at 11.6 µM] | activity change, negative = cytotoxicity (OV90) -3.63% [at 11.6 µM] | activity change, negative = cytotoxicity (PA-1) -8.81% [at 11.6 µM] | activity change, negative = cytotoxicity (SKOV3) -1.91% [at 11.6 µM] | activity change, negative = cytotoxicity (Tov-21-G) 4.01% [at 11.6 µM] | activity change, negative = cytotoxicity (Tov112D) -1.63% [at 11.6 µM]

C[C@@H]1C(=O)O[C@H]2C[C@]34[C@H]5C[C@@H](C(C)(C)C)[C@]36[C@@H](OC(=O)[C@H]6O)O[C@]4(C(=O)O5)[C@]21O
inactive: Potency (C33A) | Potency (CAOV3) | Potency (CASKI) | Potency (Es-2) | Potency (HeLa) | Potency (Hek293T) | Potency (JEG-3) | Potency (OV90) | Potency (PA-1) | Potency (SKOV3) | Potency (Tov-21-G) | Potency (Tov112D)

CC(=O)O[C@@H](CO[C@@H]1O[C@H](CO)[C@H](O)[C@H](O)[C@H]1O)[C@]1(C)C=C2CC[C@@H]3C(C)(C)[C@@H](O)CC[C@@]3(C)[C@@H]2CC1
inactive: Potency (C33A) | Potency (CAOV3) | Potency (CASKI) | Potency (Es-2) | Potency (HeLa) | Potency (Hek293T) | Potency (JEG-3) | Potency (OV90) | Potency (PA-1) | Potency (SKOV3) | Potency (Tov-21-G) | Potency (Tov112D)

CC1=C2C[C@H]3O[C@@]3(C)CCC3O[C@@]3(C)C[C@@]2(O)OC1=O (stereo partly specified)
inactive: Potency (C33A) | Potency (CAOV3) | Potency (CASKI) | Potency (Es-2) | Potency (HeLa) | Potency (Hek293T) | Potency (JEG-3) | Potency (OV90) | Potency (PA-1) | Potency (SKOV3) | Potency (Tov-21-G) | Potency (Tov112D)

CC1=CC(=O)CC(C)(C)C1/C=C/C(C)O[C@@H]1O[C@H](CO)[C@@H](O)[C@H](O)[C@H]1O[C@@H]1OC[C@](O)(CO)[C@H]1O (stereo partly specified)
inactive: Potency (C33A) | Potency (CAOV3) | Potency (CASKI) | Potency (Es-2) | Potency (HeLa) | Potency (Hek293T) | Potency (JEG-3) | Potency (OV90) | Potency (PA-1) | Potency (SKOV3) | Potency (Tov-21-G) | Potency (Tov112D)

CC(O)/C=C/C1OC(=O)CC1Nc1ccc(C(=O)O)cc1 (stereo unspecified)
inactive: Potency (C33A) | Potency (CAOV3) | Potency (CASKI) | Potency (Es-2) | Potency (HeLa) | Potency (Hek293T) | Potency (JEG-3) | Potency (OV90) | Potency (PA-1) | Potency (SKOV3) | Potency (Tov-21-G) | Potency (Tov112D)

OCc1ccc(O[C@@H]2O[C@H](CO)[C@@H](O)[C@H](O)[C@H]2O)cc1
inactive: Potency (C33A) | Potency (CAOV3) | Potency (CASKI) | Potency (Es-2) | Potency (HeLa) | Potency (Hek293T) | Potency (JEG-3) | Potency (OV90) | Potency (PA-1) | Potency (SKOV3) | Potency (Tov-21-G) | Potency (Tov112D)

CC12CCC(C(OC3OC(COC4OCC(O)(CO)C4O)C(O)C(O)C3O)C1)C(C)(C)O2 (stereo unspecified)
inactive: Potency (C33A) | Potency (CAOV3) | Potency (CASKI) | Potency (Es-2) | Potency (HeLa) | Potency (Hek293T) | Potency (JEG-3) | Potency (OV90) | Potency (PA-1) | Potency (SKOV3) | Potency (Tov-21-G) | Potency (Tov112D)

C=C1C(O)CC2C(C(=O)O)=COC(O[C@@H]3O[C@H](COC(=O)/C=C/c4ccc(O)cc4)[C@@H](O)[C@H](O)[C@H]3O)C12 (stereo partly specified)
inactive: Potency (C33A) | Potency (CAOV3) | Potency (CASKI) | Potency (Es-2) | Potency (HeLa) | Potency (Hek293T) | Potency (JEG-3) | Potency (OV90) | Potency (PA-1) | Potency (SKOV3) | Potency (Tov-21-G) | Potency (Tov112D)

CC(C)c1ccc2c(c1)C(=O)CC1[C@@](C)(C(=O)O)CCC[C@]21C (stereo partly specified)
inactive: Potency (C33A) | Potency (CAOV3) | Potency (CASKI) | Potency (Es-2) | Potency (HeLa) | Potency (Hek293T) | Potency (JEG-3) | Potency (OV90) | Potency (PA-1) | Potency (SKOV3) | Potency (Tov-21-G) | Potency (Tov112D)
